Potency and affinity values are given separately. Calls of active or inactive are those of the source.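 The calls were made as follows: active = curve fits scoring over 52 on a 0 to 100 blend rewarding potency under 10 µM and span over 20%; inactive = the rest.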

The text below walks through data of PubChem BioAssay AID1689 (NMMLSC, 2009).

The target in this assay is ATP-dependent translocase ABCB1 (Homo sapiens) (UniProt P08183). The assay is described as follows: inhibition of P-gp mediated JC-1 efflux – Jurkat-DNR cells, flow cytometry, dose response (AID 1689). The settings on record: series mostly up to 66.6 µM. A general note: Flow cytometry measures light scatter and fluorescence of single cells or particles in a stream.
ATP-dependent translocase ABCB1 (Homo sapiens), sequence (P08183 whole entry, looked up): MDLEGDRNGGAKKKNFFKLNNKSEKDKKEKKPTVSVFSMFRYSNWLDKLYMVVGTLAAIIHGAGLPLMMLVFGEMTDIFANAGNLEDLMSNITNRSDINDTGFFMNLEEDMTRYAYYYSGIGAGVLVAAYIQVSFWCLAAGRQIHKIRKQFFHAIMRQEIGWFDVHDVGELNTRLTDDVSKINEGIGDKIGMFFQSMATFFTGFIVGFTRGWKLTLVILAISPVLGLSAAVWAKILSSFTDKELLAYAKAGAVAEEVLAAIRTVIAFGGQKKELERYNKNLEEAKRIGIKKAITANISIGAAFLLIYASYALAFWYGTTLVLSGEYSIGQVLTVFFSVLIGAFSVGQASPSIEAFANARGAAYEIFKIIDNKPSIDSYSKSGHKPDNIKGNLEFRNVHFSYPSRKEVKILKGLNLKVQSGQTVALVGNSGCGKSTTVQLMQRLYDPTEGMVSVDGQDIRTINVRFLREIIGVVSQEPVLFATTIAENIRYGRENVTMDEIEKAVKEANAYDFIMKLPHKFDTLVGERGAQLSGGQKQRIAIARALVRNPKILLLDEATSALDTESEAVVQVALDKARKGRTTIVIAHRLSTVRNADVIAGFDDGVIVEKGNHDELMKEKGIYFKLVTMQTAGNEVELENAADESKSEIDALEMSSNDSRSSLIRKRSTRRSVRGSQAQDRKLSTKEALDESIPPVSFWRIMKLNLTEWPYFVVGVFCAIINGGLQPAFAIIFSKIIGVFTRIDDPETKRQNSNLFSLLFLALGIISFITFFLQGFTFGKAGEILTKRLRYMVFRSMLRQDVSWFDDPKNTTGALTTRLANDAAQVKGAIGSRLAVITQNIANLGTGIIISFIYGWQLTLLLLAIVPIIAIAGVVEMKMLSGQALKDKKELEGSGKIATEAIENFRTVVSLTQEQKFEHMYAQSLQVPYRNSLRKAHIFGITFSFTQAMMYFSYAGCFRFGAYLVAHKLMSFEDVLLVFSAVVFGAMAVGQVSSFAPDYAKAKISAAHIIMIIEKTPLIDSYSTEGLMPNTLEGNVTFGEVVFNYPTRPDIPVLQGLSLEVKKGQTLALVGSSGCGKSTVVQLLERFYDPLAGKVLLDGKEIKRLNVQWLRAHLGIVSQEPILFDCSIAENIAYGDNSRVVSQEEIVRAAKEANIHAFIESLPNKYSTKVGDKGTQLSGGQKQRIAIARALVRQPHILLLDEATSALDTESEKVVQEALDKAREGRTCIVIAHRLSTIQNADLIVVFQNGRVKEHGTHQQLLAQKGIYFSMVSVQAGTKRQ
Consider `CC(=O)Nc1ccc(Nc2ccc(S(=O)(=O)C(F)(F)F)cc2[N+](=O)[O-])cc1`, for which the outcome was inactive.

Regarding `N#CC(C#N)=C1C=C2C=C(N3CCCCCC3)CCC2CC1` (stereo not drawn), the compound was classed as inactive.

Take `COc1ccc(CCNC(=O)COC(=O)/C=C/c2ccc(OC)c(OC)c2)cc1`: the compound was called inactive.

Take `COc1ccccc1Nc1nc2nonc2nc1N1CCCCC1C` (stereo not drawn): the result was inactive.

Turning to `COC(=O)c1cc(NC(=O)c2ccccc2)c(=O)oc1/C=C/Nc1ccc(Oc2ccccc2)cc1`, the call was inactive.

`CN(C)c1ccc(/C=C2\SC(=S)N(Nc3ncc(C(F)(F)F)cc3Cl)C2=O)cc1`: the result was inactive.

`CCCCN1/C(=C/c2ccc3ccccc3[n+]2CC)Sc2ccccc21`: the compound was called inactive.

Consider `CN1CCN(C2=CC3=CC(=C(C#N)C#N)CCC3CC2)CC1` (stereo not drawn), for which the call was inactive.

`COc1ccc2cc(C(=O)OC(C)C)sc(=O)c2c1OC`: the result was inactive.

On to `CCN(CC)C1=CC2=CC(=C(C#N)C#N)CCC2CC1` (stereo not drawn), for which the outcome was inactive.

With `COC(=O)c1ccc(C(C(=O)NC2CCCCC2)N(Cc2ccccc2)C(=O)Cc2cccs2)cc1` (stereo not drawn), the compound was called inactive.

`CNc1nc2cc([N+](=O)[O-])c([N+](=O)[O-])cc2nc1NC`: the compound was called inactive.

Take `CCCCN(C)C1=CC2=CC(=C(C#N)C#N)CCC2CC1` (stereo not drawn): the call was inactive.

As to `N#CC(C#N)=C1C=C2C=C(N3CCOCC3)CCC2CC1` (stereo not drawn), the compound was classed as inactive.

For `CCOC(=O)c1sc2cc([N+](=O)[O-])cc(SCC(C)C)c2c1N`, the inhibition was 56.3% [at 2.47 µM] (inactive).

Regarding `CC(C)C(NS(=O)(=O)c1ccccc1)C(=O)OCc1cc([N+](=O)[O-])cc2c1OCOC2` (stereo not drawn), the outcome was inactive.

Regarding `CCOc1ccccc1NC(=O)C(OC(=O)c1ccc(N(C)C)cc1)c1ccccc1` (stereo not drawn), the call was inactive.

Regarding `CC1=NN(c2ccc([N+](=O)[O-])cc2)C(=O)/C1=C/N(C)C`, the compound was classed as inactive.

For `COc1cccc(-c2nc(N3CC(C)CC(C)C3)c3ccccc3n2)c1O` (stereo not drawn), the result was inactive.

`Cc1cc(C)c(C#N)c(SCc2c(F)cccc2[N+](=O)[O-])n1`: the outcome was inactive.

As to `Cc1c(C(=O)Nc2ccc(F)cc2)c2ccccn2c1CCc1ccncc1`, the outcome was inactive.

Turning to `COc1cc(C(=O)Nc2ccc(S(=O)(=O)NC(C)C)cc2)cc(OC)c1OC`, the outcome was inactive.

In the case of `O=[N+]([O-])c1ccc(Nc2nc(Cl)nc(NCCO)n2)cc1`, the result was inactive.

As usually defined, the inhibition is the change of the read-out against control, counted positive when it falls.
